Source: PubChem BioAssay AID463173 (ICCB-Longwood Screening Facility, Harvard Medical School, 2010)
Screen size: about 52,000 compounds; about 4,300 (8.3%) were called active. The list comes from a sample in which actives are over-represented; it also holds similar structures and randomly drawn compounds. Values without a mark were called inactive. Rule as the data show it: active = survival mostly below about 52% (no sharp cut-off); inactive = mostly above about 56%.

Test system: DeltatarO mutant
Assay: growth inhibition of S. aureus wild type versus tarO mutant, primary screen, teichoic acid synthesis inhibitors, RN4220, OD600 (AID 463173)
Details: OD600, 18 h, hits give low values, screened at 18.75 µg/mL (by protocol)

| SMILES | survival |
| --- | --- |
| CCCCCOc1ccc(C(=O)CCN2CCOCC2)cc1 | 90% |
| CC(C)(C)c1ccc(C2Sc3ccccc3NC3=C2C(=O)c2ccccc23)cc1 (stereo unspecified) | 98% |
| CNS(=O)(=O)c1cn(CC(=O)N2CCN(c3ccccc3F)CC2)cc1S(=O)(=O)NC | 71% |
| Cc1ccccc1NC(=O)Nc1csc2c1CCCC2 | 29% (active) |
| COc1ccc(CCNC(=O)Cn2c(=O)nc(-c3ccccc3)c3cc(Cl)ccc32)cc1OC | 94% |
| Cc1ccc(Nc2c(-c3cccc(Cl)c3)nc3cccc(C)n23)cc1 | 49% |
| Cc1ccc(NC(=O)CCCn2c3ccccc3c(=O)c3cc(C)ccc32)c(Br)c1 | 38% (active) |
| O=C(Nc1cccc(Cl)c1)N1CCSc2ccccc21 | 79% |
| CCCOc1ccc(C2c3c(-c4ccccc4O)n[nH]c3C(=O)N2Cc2ccncc2)cc1OCC (stereo unspecified) | 90% |
| CCC(O)c1nc2ccccc2n1CCOc1cc(C)cc(C)c1 (stereo unspecified) | 100% |
| Cc1ccsc1CCN1C(=O)N(c2ccccc2)C(=O)C1CC(=O)Nc1ccc(F)cc1 (stereo unspecified) | 114% |
| COc1ccc(-c2cn3c(n2)sc2cc(C(=O)NCCCN4CCCCC4)ccc23)cc1 | 69% |
| Cn1c(=O)c2ccccc2n2c(CCC(=O)N3CCN(c4cccc(Cl)c4)CC3)nnc12 | 82% |
| O=C(Nc1ccc(O)cc1)c1cccc(S(=O)(=O)N2CCOCC2)c1 | 77% |
| Cc1cc(C)nc(SC2=CS(=O)(=O)c3ccccc32)n1 | 88% |
| COc1ccccc1NC(=O)C1=C(C)Nc2nc(SCc3ccccc3)nn2C1c1ccccn1 (stereo unspecified) | 65% |
| O=C(NCCn1cc(SCc2ccc(F)cc2)c2ccccc21)c1cccs1 | 50% |
| Cc1ccc(C)c(CNC(=O)CN2C(=O)CSc3ccc(S(=O)(=O)N(C)C)cc32)c1 | 87% |
| COc1ccc(CC(NC(C)=O)C(=O)NC2CCN(c3nc(OC)nc(OC)n3)CC2)cc1 (stereo unspecified) | 88% |
| CN1CCN(C(CNC(=O)C(=O)Nc2cccc(Cl)c2)c2ccc3c(c2)OCO3)CC1 (stereo unspecified) | 86% |
| COc1ccc(Cl)cc1NC(=O)[C@H]1O[C@@H]2OC(C)(C)O[C@@H]2[C@H]2OC(C)(C)O[C@H]21 | 83% |
| CN(C)c1ccc(/C=C(\C#N)c2nc(-c3ccc(Cl)c(Cl)c3)cs2)cc1 | 76% |
| CCc1cccc(NC(=O)C2CCCN2S(=O)(=O)c2ccc3c(c2)n(C)c(=O)c(=O)n3C)c1 (stereo unspecified) | 85% |

| SMILES | survival |
| --- | --- |
| COc1ccccc1NC(=O)CSc1nnc2c3ccccc3n(C(C)C)c2n1 | 33% (active) |
| COc1ccc(NC(=O)c2ccccc2NC(=O)c2ccco2)cc1 | 74% |
| Cc1cc(-c2ccc(C)c(S(=O)(=O)NCCc3ccccc3)c2)on1 | 80% |
| COc1ccc(CCn2c(=O)c3ccccc3n(CC(=O)Nc3cccc(C)c3)c2=O)cc1OC | 83% |
| CCOC(=O)c1ccccc1NC(=O)Cn1c(=O)n(Cc2ccccc2)c(=O)c2c(C)c(C)sc21 | 84% (active) |
| CSc1nc(Nc2ccc(F)cc2)cc(-c2ccccc2)n1 | -5% (active) |
| CCc1ccc(-n2c(=O)c3c(C)c(C(=O)N(C)C)sc3n(CC(=O)Nc3cc(Cl)ccc3C)c2=O)cc1 | 131% |
| COC(=O)CSc1nc2sc3c(c2c(=O)n1-c1ccc(C)cc1)CC(C(C)C)OC3 (stereo unspecified) | 61% |
| Cc1ccc(-n2ncc3c(N(C)Cc4ccccc4)ncnc32)cc1 | 89% |
| Cc1ccc(-c2nc(C(=O)NCc3ccc(Cl)cc3)c3n2CCCCC3)cc1 | 56% |
| NC(=O)c1ccc(-c2ccccc2)cc1C(N)=O | 66% (active) |
| Cc1ccc(CN(Cc2ccco2)C(=O)COc2ccc(C)c(C)c2)cc1 | 68% |
| Cc1cccc(NC(=O)c2sc3nc(-c4cc5ccc(O)cc5oc4=O)[nH]c(=O)c3c2C)c1 | 46% |
| COC(=O)c1c(NC(=O)CS(=O)(=O)c2ccc(C)cc2)sc2c1CCCC2 | -4% (active) |
| Cc1oc(-c2cccc(Cl)c2)nc1CN1CCC(C(=O)NCCCN2CCN(c3ccc(F)cc3)CC2)CC1 | 119% |
| CC(C)NC(=O)c1ccc(Cn2c(=O)c3cccn3c3cccnc32)cc1 | 44% (active) |
| COCCNC(=O)c1sc2ncccc2c1-n1c(C)ccc1C | 98% |
| COc1cc(OC)c(NC(=O)NCc2ccc3c(c2)CCN3C(C)=O)cc1Cl | 124% |
| Cc1nc2nc(SCC(=O)NCc3ccccc3Cl)nn2c(C)c1Cc1ccccc1 | 64% |
| CCOc1ccc(NC(=O)CC2C(=O)N(c3ccc(Cl)cc3)C(=O)N2Cc2cccs2)cc1 (stereo unspecified) | 81% |
| CC(C)CC1CC(C)(C(=O)CSc2n[nH]c(-c3ccccc3)n2)OC1=O (stereo unspecified) | 80% |
| CCOc1ccccc1NC(=O)CSc1ncc(S(=O)(=O)c2ccc(C)c(C)c2)c(N)n1 | 99% |
| O=C(NCCCO)C(=O)NCC(c1ccc2c(c1)OCO2)N1CCOCC1 (stereo unspecified) | 37% (active) |
